CYP2C9 inh – blocks human cytochrome P450 2C9; inhibition, % at 5 µM; CYP2C9 Supersomes, luciferin-H conversion, luminescence; 96,000 tested, 20% active; AID 777; P11712;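 active = blocking of liver enzyme CYP2C9 beyond about 50% at 5 µM, limit read from the data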
Target sequence (P11712 whole entry, looked up): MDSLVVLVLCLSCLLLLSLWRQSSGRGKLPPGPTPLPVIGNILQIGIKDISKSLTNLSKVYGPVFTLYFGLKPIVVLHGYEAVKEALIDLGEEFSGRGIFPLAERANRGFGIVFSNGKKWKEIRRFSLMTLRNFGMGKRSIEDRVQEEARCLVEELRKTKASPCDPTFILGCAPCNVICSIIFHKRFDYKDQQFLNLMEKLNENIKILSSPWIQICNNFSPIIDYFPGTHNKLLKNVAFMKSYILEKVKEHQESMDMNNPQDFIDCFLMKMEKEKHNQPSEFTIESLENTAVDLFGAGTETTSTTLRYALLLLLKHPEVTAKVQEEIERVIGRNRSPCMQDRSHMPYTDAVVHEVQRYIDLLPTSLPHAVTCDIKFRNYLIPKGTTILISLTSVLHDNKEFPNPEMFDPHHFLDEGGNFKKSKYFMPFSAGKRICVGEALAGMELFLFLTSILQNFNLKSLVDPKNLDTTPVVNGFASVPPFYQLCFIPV
CYP2C19 activ – cytochrome P450 2C19 (human) activation | recombinant CYP2C19, luciferin-H EGE luminescence; hits give high values; 0 = fully inhibited enzyme, 1 = untreated enzyme | activation factor at 5 µM | 96,000 tested, under 10 active | AID 1025;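 active = activation factor of at least 2 at 5 µM in the primary screen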;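 note: 0 = wells with 2.5 mM tranylcypromine and 1 = vehicle-only wells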
Measles CPE – protection of cells from measles virus; Measles virus-infected cells, CPE protection, absorbance; protection (pct of control), % at 4 µM; 140,000 tested, 1.5% active; in the data active = protection mostly above about 24%, no sharp cut-off; inactive = mostly below about 26%
CYP2C19 inh – blocks human cytochrome P450 2C19; inhibition, % at 5 µM; CYP2C19 Supersomes, luciferin-H EGE luminescence, 30 min; 96,000 tested, 21% active;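 active = CYP2C19 inhibition above a set limit at 5 µM in the primary screen, cut at about 50% in these data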;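 note: plate controls were negative control wells for no effect and 2.5 mM tranylcypromine positive control for full effect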
CYP2C9 act – increases human cytochrome P450 2C9 activity | recombinant CYP2C9, luciferin-H conversion, luminescence; hits give high values; factor 1 = untreated enzyme, 0 = blocked | P11712 | 96,000 tested, 1.4% active | activation factor at 5 µM;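 active = activation factor of 2 or more for CYP2C9 at a 5 µM dose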;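 note: 0 = sulfaphenazole-blocked wells and 1 = vehicle-only wells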
* = called active by the depositor; / = no result shown. Shown are actives, neighbours in structure and some others; about 22% of the full set was active somewhere.

SMILES	CYP2C9 inh	CYP2C19 activ	Measles CPE	CYP2C19 inh	CYP2C9 act
Nc1[nH]nc2nc(N3CCCC3)nc(-c3ccccc3)c12	-4	1	8	0	1
CCCCn1c(-c2cccnc2)n[nH]c1=S	/	/	16	/	/
N=c1c(C(=O)NCc2ccco2)cc2c(=O)n3ccccc3nc2n1Cc1ccccc1	46	0.7	19	34	0.5
N/C(CC(=O)Nc1cccc(C(F)(F)F)c1)=N/O	0	0.9	6	11	1
CC(C)N(N=Nc1ccc([N+](=O)[O-])cc1)C(C)C	/	/	23	/	/
O=C(NCCCCc1ccccc1)C1CC(c2cccc([N+](=O)[O-])c2)=NO1 (configuration not stated)	22	0.7	11	28	0.8
COc1ccc2c(C(F)(F)F)cc(=O)oc2c1C	/	/	8	/	/
Cc1cc(=O)n(C)c(=O)n1CCCCCOc1cccc([N+](=O)[O-])c1	-4	0.7	2	34	1
Cc1nn(Cc2ccc(Br)cc2)c(C)c1NC(=O)c1nn(C)cc1Cl	61*	0.6	7	43	0.4
CC(=O)NCCC(=O)Nc1sc2c(c1-c1nc3ccccc3[nH]1)CCCC2	61*	0.6	5	36	0.4
N/C(CCN1CCOCC1)=N/O	/	/	20	/	/
O=C(CCc1nc(-c2ccccc2F)no1)NCCc1ccccc1Cl	56*	0.2	28	80*	0.4
O=C(c1ccc(Br)o1)N1CCN(c2ccc(F)cc2)CC1	24	0.1	3	95*	0.8
CCc1ccc2c(CN3CCN(S(=O)(=O)c4ccc5c(c4)OCCO5)CC3)cc(=O)oc2c1	53*	0.5	27	46	0.5
CC(=O)c1ccc(Nc2nc(=O)c3cccnc3s2)cc1	41	0.8	3	25	0.6
C=CCNc1nc(Nc2ccc(OC)cc2)nc(OC)n1	-5	1.1	16	-10	1.1
COc1cc(/C=C/c2nnc3c4ccccc4ncn23)cc(OC)c1OC	/	/	6	/	/
Cc1ccc(O)c(Sc2cc(C)ccc2O)c1	96*	0	7	97*	0
CCN1C(=O)c2cccc3c(S(=O)(=O)Nc4ncccc4C)ccc1c23	56*	0.8	3	23	0.4
CCOC(=O)c1ccc(NC(=O)C(C)NS(=O)(=O)c2ccc(OC)cc2)cc1 (configuration not stated)	49	0.5	6	50*	0.5
Cc1ccc(C2Oc3ccccc3C3=C2C(c2cccs2)n2ncnc2N3)cc1 (configuration not stated)	50	0.8	15	17	0.5
CS(=O)(=O)N(CC(=O)Nc1ccccc1C(=O)N1CCOCC1)c1ccccc1	/	/	16	/	/
Cn1nc(-c2ccc(Cl)cc2)c2cc(C(=O)NCCN3CCOCC3)sc21	70*	0.5	2	49	0.3
CC(C)C(=O)N1N=C(c2ccc(NS(C)(=O)=O)cc2)CC1c1cccs1 (configuration not stated)	/	/	13	/	/
Cc1ccc(Oc2cnc3ccccc3n2)cc1	-3	1	67*	5	1
SMILES	CYP2C9 inh	CYP2C19 activ	Measles CPE	CYP2C19 inh	CYP2C9 act
O=C(O)c1ccc(S(=O)(=O)Nc2ccc(F)c(Cl)c2)cc1	8	1	37	3	0.9
O=C(Nc1ccccc1-c1nnn(CC(=O)N2CCc3ccccc3C2)n1)C1CCC1	65*	0.8	4	20	0.4
COC(=O)CCC(=O)Nc1ccc(Cl)c(Cl)c1	2	0.7	3	28	1
COc1ccc(NC(=O)C2CCCCN2N)cc1OCC(C)C (configuration not stated)	37	0.1	2	94*	0.6
CN(C)S(=O)(=O)Oc1cccc(C(=O)Nc2cccc(Cl)c2)c1	82*	0.3	14	70*	0.2
COc1ccc(C2C=C(c3ccc(Br)s3)Nc3ncnn32)cc1OC (configuration not stated)	50*	0	7	98*	0.5
Cc1ccc2nc(-c3ccccc3Cl)cc(C(=O)Nc3cc(C)on3)c2c1	99*	0.2	9	82*	0
CCOC(=O)Cc1csc(NC(=O)c2ccc(Cl)nc2)n1	18	0.8	4	17	0.8
CCN(CC)CCN1C(=O)c2ccccc2NC1c1cccc(F)c1 (configuration not stated)	-15	1	0	0	1.2
COc1cc(Cl)c(C)cc1NC(=O)COC(=O)c1cnc(C)cn1	19	0.4	9	57*	0.8
Cc1cc(C)cc(NC(=O)C(c2ccccc2)N2CCCC2)c1 (configuration not stated)	/	/	8	/	/
CCC(CC)c1nnc(NC(=O)c2ccc(S(=O)(=O)N3CCc4ccccc4C3)cc2)s1	/	/	18	/	/
O=C(O)C1CCCCN1S(=O)(=O)c1ccccc1 (configuration not stated)	28	1	4	1	0.7
Cc1ccc2ncnc(Nc3ccc(C)c(C)c3)c2c1	48	0.6	1	40	0.5
COC(=O)c1c(C)nc2ccccc2c1-c1ccccc1	34	0.7	7	25	0.7
Cc1c(N=Cc2ccncc2)c(=O)n(-c2ccccc2)n1C	-13	0.3	3	66*	1.1
COCCc1nnc(NC(=O)Cc2ccccc2)s1	45	0.5	4	46	0.6
N#Cc1nc(Cc2cccc3ccccc23)oc1NCC1CCCO1 (configuration not stated)	72*	0.2	11	84*	0.3
CCOC(=O)N1CCC(NC(=O)c2ccc3c(c2)N(Cc2ccc(F)cc2)CCS3)CC1	24	0.9	9	6	0.8
O=C(OCn1nnc2ccccc2c1=O)C1=COCCO1	-2	1	6	1	1
COc1ccc(CNC(=O)C(c2ccncc2)N(C(=O)Cc2cccs2)c2cccc(C)c2)cc1 (configuration not stated)	48	0.3	24	70*	0.5
CCOC(=O)Cc1nc2ccccc2[nH]1	-13	0.9	9	11	1.1
CCOC(=O)c1c(C)nc2sc3c(=O)n(-c4ccc(C(C)=O)cc4)cnc3c2c1-c1ccc(Cl)cc1	88*	0.1	2	94*	0.1
CCCC(=O)NC(=S)Nc1ccc(NC(=O)c2cccs2)cc1	85*	0.5	20	52*	0.2
Cc1ccc(CN2CCN(C(=O)c3ccco3)CC2)cc1	/	/	2	/	/
O=C1c2ccccc2C(Nc2ccc3c(c2)OCCO3)N1Cc1ccccc1 (configuration not stated)	98*	0	7	99*	0
O=C(c1ccc(C#CC2(O)CCCCC2)cc1)N1CCOCC1	-9	0.9	16	6	1.1
CC(CC(=O)Nc1ccc(Cl)c([N+](=O)[O-])c1)c1ccccc1 (configuration not stated)	74*	0.2	5	76*	0.3
CCN1CCN(CCNC(=O)CCCCCn2c(=O)[nH]c3cc(C(=O)OC)ccc3c2=O)CC1	53*	0.8	20	17	0.5
O=C(c1ccccc1Nc1ccc(SC(F)F)cc1)N1CCCCCC1	60*	0.2	3	84*	0.4
